Inconclusive results are not listed. Values without a mark were called inactive. Calls follow the shape of the dose curve; as a rule, active = well fitted activation curve with a large enough effect in the signal ratio in the repeat runs (not every such curve was filed as active); inconclusive = weak or mixed curves, or effect the other way; inactive = flat fitted curve, though single readings scatter; the % refers to the signal ratio.
Molecular target: Estrogen receptor beta (Homo sapiens) (UniProt Q92731)
Assay: qHTS assay to identify small molecule agonists of the estrogen receptor beta (ER-beta) signaling pathway (AID 1259377)
Settings: ER-beta-UAS-bla HEK293T, beta-lactamase FRET ratio, 16 h; series mostly up to 92.4 µM; activation: at the top concentration
From the text: U.S. Tox21 Program National Center for Advancing Translational Sciences [NCATS] NIH Chemical Genomics Center [NCGC] U.S. Environmental Protection Agency [EPA] National Institutes of Environmental Health Sciences [NIEHS] National Toxicology Program [NTP] U.S. Food and Drug Administration [FDA] Tox21 Assay Overview: Estrogen receptor (ER), a nuclear hormone receptor, plays an important role in development, metabolic homeostasis and reproduction. Two subtypes of ER, ER-alpha and ER-beta, have similar expression patterns with some uniqueness in both types. Endocrine disrupting chemicals (EDCs) and their interactions with steroid hormone receptors like ER causes disruption of normal endocrine function. To identify the compounds that activate ER signaling, an ER beta-UAS-bla GripTite cell line (Life technologies, Madison, WI, USA) containing a beta-lactamase reporter gene under the control of an Upstream Activator Sequence (UAS) was used to screen Tox21 10K compound library.
Tox21 Assay Protocol Summary: ER-beta-UAS-bla HEK293T cells were dispensed at 2,000 cells/5 uL of assay medium containing 2% charcoal stripped FBS per well into black wall/clear-bottom 1536-well plates using a Multidrop Combi (ThermoFisher Scientific, Waltham, MA) dispenser. After the assay plates were incubated at a 37C and 5% CO2 for 6 hr, 23 nL of compounds dissolved in DMSO, positive controls or DMSO only was transferred to the assay plate by a Pintool station (Kalypsys, San Diego, CA). The plates were incubated at 37C and 5% CO2 for 16 hr. Then 1 uL of LiveBLAzerTM B/G FRET substrate was added using a BioRAPTR FRD (Flying Reagent Dispenser, Aurora Discovery, San Diego, CA). After the plates were incubated at room temperature for 2 hours, fluorescence intensity was measured by an Envision plate reader (PerkinElmer, Shelton, CT).
% is scaled to controls: 0 for no effect and ±100 for the full control effect.

Sequence of Estrogen receptor beta (Homo sapiens) (Q92731 whole entry, looked up): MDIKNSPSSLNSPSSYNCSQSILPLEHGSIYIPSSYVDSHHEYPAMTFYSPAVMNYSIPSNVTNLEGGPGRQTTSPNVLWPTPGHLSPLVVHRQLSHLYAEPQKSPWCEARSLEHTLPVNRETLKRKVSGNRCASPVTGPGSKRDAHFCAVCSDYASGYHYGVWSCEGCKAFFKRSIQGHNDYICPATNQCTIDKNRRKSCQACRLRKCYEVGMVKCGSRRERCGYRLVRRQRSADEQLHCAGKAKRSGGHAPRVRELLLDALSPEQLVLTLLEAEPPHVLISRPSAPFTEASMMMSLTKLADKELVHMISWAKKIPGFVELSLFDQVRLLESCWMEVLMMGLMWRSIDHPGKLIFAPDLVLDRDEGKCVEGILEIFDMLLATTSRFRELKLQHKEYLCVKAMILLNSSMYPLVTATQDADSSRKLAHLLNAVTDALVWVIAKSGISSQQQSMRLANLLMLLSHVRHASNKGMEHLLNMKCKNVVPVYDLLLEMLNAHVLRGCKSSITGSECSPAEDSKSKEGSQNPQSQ

Structure (SMILES) | activation
CN1CCN(C)CC1 | -1.78%
O=C(Nc1ccccc1)c1cc(Cl)ccc1O | -3.68%
CCCC(C)C=O (stereo not given) | -0.279%
c1ccc2cc3c4ccccc4c4ccccc4c3cc2c1 | -0.935%
C=CC(=O)O[C@H]1C[C@@H]2CC[C@@]1(C)C2(C)C | 9.47%
COc1cc(OC)nc(NC(=O)NS(=O)(=O)Nc2ccccc2C(=O)N(C)C)n1 | -3.31%
CCc1c(C)cc(N)c(CC)c1N | -0.0309%
O=c1[nH]cccc1O | -3.98%
CC(C)(C)C1=CC(=O)C(C(C)(C)C)=CC1=O | -5.2% [at 42.5 µM]
COc1cc([C@@H]2c3cc4c(cc3[C@@H](O[C@@H]3O[C@@H]5CO[C@@H](C)O[C@H]5[C@H](O)[C@H]3O)[C@H]3COC(=O)[C@H]23)OCO4)cc(OC)c1O | 0.0958%
CC(C)(c1ccc(Oc2ccc(N)cc2)cc1)c1ccc(Oc2ccc(N)cc2)cc1 | -2.15%
CCCCNc1ccc(NCCCC)c2c1C(=O)c1ccccc1C2=O | -2.22% [at 19 µM]
O[Si](c1ccccc1)(c1ccccc1)c1ccccc1 | -0.997%
O=C1CCC/C=C\CCCCCCCCCC1 | 2.03%
C/C=C/C(=O)OCC(C)C | -0.604%
CC(c1cc(C(C)(C)C)cc(C(C)(C)C)c1O)c1cc(C(C)(C)C)cc(C(C)(C)C)c1O | -1.37%
Nc1ccc(Oc2cccc(Oc3ccc(N)cc3)c2)cc1 | -2.98%
CCN(CC)c1ccc(C=O)cc1 | -2.7%
CSc1nnc(C(C)(C)C)c(=O)[nH]1 | 4.7%
CC(C)(C)c1ccc(OC2CCCCC2O)cc1 (stereo not given) | -3.98%

Structure (SMILES) | activation
CCc1cccc(C)c1N(C(=O)CS(=O)(=O)O)C(C)COC (stereo not given) | -2.8%
NCc1cccc(C2CCN(C(=O)c3ccc(C#Cc4ccccc4F)o3)CC2)c1 | -4.3%
CCNc1nc(NC(C)(C)C)nc(OC)n1 | -0.103%
CC(C)c1ccc2sc3ccccc3c(=O)c2c1 | 5.06%
CCN(CC)c1ccc(N=Nc2ccccc2)cc1 | -5.75%
CC(=O)Nc1ccc(N=Nc2cc(C)ccc2O)cc1 | -1.06%
CCOC(=O)[C@H](C)O | 9.62%
CCCCCCCCOC(=O)c1cc(O)c(O)c(O)c1 | -0.461%
O=C(Cl)c1ccc(Cl)cc1Cl | -0.124%
COc1cc2ncnc(Nc3cccc(Cl)c3)c2cc1OC | -5.03% [at 19 µM]
O=C(CCCCCCCCc1cccnc1)N1CCC(C=C(c2ccccc2)c2ccccc2)CC1 | -0.579%
Cc1ccc(Cl)c(N)c1Cl | -0.0958%
Nc1cc([N+](=O)[O-])ccc1Cl | 4.4%
CC(C=O)c1ccccc1 (stereo not given) | 1.38%
CC(CC(C)(C)C)CC(C)(C)CC(C)(C)C (stereo not given) | -0.94% [at 42.5 µM]
NC(=O)c1ccccc1Cl | -0.497%
Nc1c(Br)cc([N+](=O)[O-])cc1Br | -2.2%
NCc1ccco1 | -2.55%
O=C1C=CC(=O)N1c1cccc(N2C(=O)C=CC2=O)c1 | -1.94%
C=CC(=O)OCC(Br)CBr (stereo not given) | 0.0077%
